Screening results (PubChem)
Only a selection was taken, and hits are over-represented in it overall.
Tgondii IFNg – blocks Toxoplasma gondii growth in the presence of IFN-gamma. Toxoplasma gondii growth in IFN-gamma-treated host cells; stronger effect = lower value. activity change, negative = inhibition, % (concentration not given with the values). actives 3.8% (n = 69,000). AID 1259416; in the data active = activity change below about -70%, passing the limit was not always enough;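 also: host cells are HeLa cells infected with Toxoplasma gondii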
Hits are given with their value; ! = a repeat was not active.

CCc1cc(=O)oc2cc(OCC=C(C)C)ccc12 was read as Tgondii IFNg inactive.
C[C@H]1CN([C@@H](C)CO)S(=O)(=O)c2ccc(C#CCC3CCCC3)cc2O[C@H]1CN(C)C(=O)c1cnccn1 was read as Tgondii IFNg -91.
For COc1ccc(C)cc1NC(=O)Nc1ccc(-c2nc(-c3cccc(Br)c3)co2)cc1 the results were Tgondii IFNg inactive.
Screening CCCCC(=O)OCC(=O)[C@]1(O)Cc2c(O)c3c(c(O)c2[C@@H](O[C@H]2C[C@H](NC(=O)C(F)(F)F)[C@H](O)[C@H](C)O2)C1)C(=O)c1c(OC)cccc1C3=O returned Tgondii IFNg -73.
`O=C(Nc1nc(-c2ccccc2)cs1)C1CCCN1C(=O)OCc1ccccc1` (configuration not stated) gave Tgondii IFNg inactive.
For Cc1ccc2c(c1)N(C(=O)Cn1c(=O)cc(C(=O)N3CCCC3)c3ccccc31)CCO2 the results were Tgondii IFNg inactive.
For COc1ccc(C(=O)NCCc2sc(-c3ccc(Cl)cc3)nc2C)c(OC)c1 the results were Tgondii IFNg inactive.
Cc1ccc2[nH]c(C(=O)NCc3cccnc3)c(NC(=O)c3ccc(Cl)cc3)c2c1 was read as Tgondii IFNg inactive.
COc1ccc(OC)c(NC(=O)N2CCC3(CC2)Nc2cc(C)ccc2-n2cccc23)c1 was read as Tgondii IFNg inactive.
Screening CCS(=O)(=O)N1CCC2O[C@@H](COCc3ccncc3)CCC21 (some centres not stated) returned Tgondii IFNg inactive.
For CCn1ncc(C(=O)N(C)Cc2nc3cc(C)c(C)cc3[nH]2)c1C the results were Tgondii IFNg inactive.
Screening CCc1[nH]c2ccc(CNc3cc(COC)ncn3)cc2c1C returned Tgondii IFNg -78.
For CC1(C)NC(=O)N(CC(=O)Nc2ccc(N3CCCCC3)c(C(F)(F)F)c2)C1=O the results were Tgondii IFNg inactive.
CCOc1ccccc1-c1nc(CN(c2ccc(OC)cc2)S(=O)(=O)c2ccc(C)cc2)c(C)o1 was read as Tgondii IFNg inactive.
`COc1ccc(CN2CCC(c3cc(=O)[nH]c(C)n3)C2)cc1Cn1ccnc1` (configuration not stated) gave Tgondii IFNg inactive.
O=c1c(O)c(-c2ccc(O)c(O)c2)oc2cc(O)cc(O)c12 was read as Tgondii IFNg -78!.
`CCCc1cnc(-c2ccc(OC)cc2C)nc1` gave Tgondii IFNg inactive.
COc1ccc(-c2cc3c(=O)n(Cc4nc(-c5ccc(OC)cc5OC)oc4C)ccn3n2)cc1 was read as Tgondii IFNg inactive.
For CCOC(=O)C(=O)Nc1ccc(-c2nc(-c3ccc(C)cc3C)co2)cc1 the results were Tgondii IFNg inactive.
O=C(CN1CCCC1Cn1cccn1)Nc1nc(-c2ccc(F)cc2)cs1 (configuration not stated) was read as Tgondii IFNg -77.2.
CS(=O)(=O)N1CCC[C@@]2(C(=O)O)CN(c3ccccn3)C[C@H]2C1 was read as Tgondii IFNg inactive.
CC(C)c1nccn1-c1ccc(-c2ccn[nH]2)cc1 was read as Tgondii IFNg inactive.
COCCN1CCC2CN(Cc3ccsc3)CC2C1=O (configuration not stated) was read as Tgondii IFNg inactive.
Screening COc1ccc(C(C)NC(=O)c2c3c(nn2C)CCCC3)cc1F (configuration not stated) returned Tgondii IFNg -77.
`CSc1ccc(C2c3[nH]c4ccccc4c3CCN2C(=O)c2ccc(F)cc2)cc1` (configuration not stated) gave Tgondii IFNg inactive.
COc1ccc2c(c1)CC/C2=N/OC(=O)c1cc(SC)ccc1Cl was read as Tgondii IFNg -91.
Screening COc1ccc(OCc2nc(Cc3nc(-c4cccc(C)c4)oc3C)no2)cc1 returned Tgondii IFNg inactive.
`CN1C(=O)C(c2ccccc2)CC12CCN(Cc1cnn(C)c1)CC2` (configuration not stated) gave Tgondii IFNg inactive.
`FC(F)(F)c1ccncc1-c1ncc(-c2cccc(Cl)c2)o1` gave Tgondii IFNg -95.1.
For COc1ccc(-c2nc(C)c(CCNC(=O)C(=O)Nc3ccc(C)cc3)s2)cc1OC the results were Tgondii IFNg inactive.
`Cc1nonc1C1CCCN1C(=O)c1cccc(C#CC(C)(C)O)c1` (configuration not stated) gave Tgondii IFNg inactive.
For COc1cccc2c1OCC(C(=O)N1CCc3ccccc3C1)C2 (configuration not stated) the results were Tgondii IFNg inactive.
COc1ccc(CN2CCn3cc(Cn4cccn4)nc3C2)cc1 was read as Tgondii IFNg inactive.
Screening Cc1oc(-c2cccc(C(F)(F)F)c2)nc1CN1[C@@H]2CC[C@H]1CC(O)C2 (some centres not stated) returned Tgondii IFNg inactive.
O=C(Cc1ccc(F)cc1)N1CCn2cc(Cn3cncn3)nc2C1 was read as Tgondii IFNg inactive.
CC(C)N(Cc1ccccc1)CC1(O)CCN(C(=O)c2ccc(=O)n(C)n2)CC1 was read as Tgondii IFNg inactive.
`CCN1CCN(Cc2ccc(NC(=O)CN3C(=O)CCc4cc(Br)ccc43)cc2)CC1` gave Tgondii IFNg -92.3.
Screening CC(C)[C@H]1c2ccc(F)cc2CC[C@@]1(CCN(C)CCCc1nc2ccccc2[nH]1)OC(=O)C1CC1 returned Tgondii IFNg -86.
`CCOCC(=O)NCC1Cn2nnc(-c3ccnn3C)c2CO1` (configuration not stated) gave Tgondii IFNg inactive.
`CC(C)C(NC(=O)c1cccc(-n2cnnc2)c1)c1cccs1` (configuration not stated) gave Tgondii IFNg inactive.
For Cc1noc(C)c1NC(=O)Nc1ccc2c(c1)C(=O)N([C@H](C)CO)C[C@H](C)[C@H](CN(C)S(=O)(=O)c1cccs1)OCCCC[C@H](C)O2 the results were Tgondii IFNg inactive.
O=C(CN1CCN(c2nccs2)CC1)N1c2ccccc2SC2C=CC=CC21 (configuration not stated) was read as Tgondii IFNg inactive.
Screening CN(C)CCCN1c2ccccc2CCc2ccccc21 returned Tgondii IFNg inactive.
Cc1nn(Cc2nc(-c3ccc(NC(=O)c4ccc(N(C)C)cc4)cc3)oc2C)c(C)c1C was read as Tgondii IFNg inactive.
CN(C)CCNC(=O)c1ccn(-c2ccc3ccccn23)n1 was read as Tgondii IFNg inactive.
`O=C(Nc1csc(-c2ccc(Cl)cc2)c1)c1cccnc1Oc1ccc(Cl)cc1` gave Tgondii IFNg inactive.
CN1c2ccccc2C(=O)N2CCc3c([nH]c4ccccc34)C21 (configuration not stated) was read as Tgondii IFNg -80.
For CC(c1ccc(-c2ccc3c(c2)OCO3)cc1)N1CCOCC1 (configuration not stated) the results were Tgondii IFNg inactive.
For COc1cccc(CC(=O)N2CCN(S(=O)(=O)c3cnoc3-c3ccncc3)CC2)c1 the results were Tgondii IFNg inactive.
`O=C(Nc1ccc2c(c1)COCO2)c1sc2ccccc2c1Cl` gave Tgondii IFNg inactive.
`Cc1ccc2c(c1)NC1(CCN(S(=O)(=O)c3ccc(C)c(C)c3)CC1)c1cccn1-2` gave Tgondii IFNg inactive.
CC1CCN(S(=O)(=O)c2ccc3c(c2)CCC(=O)N3CC(=O)NCCc2ccccc2)CC1 was read as Tgondii IFNg inactive.
For CC(NC(=O)c1c(O)c2cccnc2n(-c2cccc(F)c2)c1=O)c1ccc(F)cc1 (configuration not stated) the results were Tgondii IFNg inactive.
For CC(=O)N1C2CN(Cc3ccc(C)o3)CC2C[C@@H]1C(=O)NCC1CC1 (some centres not stated) the results were Tgondii IFNg inactive.
For CC(C)[C@H](CO)Nc1nc(Nc2cccc(Cl)c2)c2ncn(C(C)C)c2n1 the results were Tgondii IFNg -73.8.
For O=C(NC1CC1)c1nc(C(=O)N2CCN(c3ccccc3F)CC2)cs1 the results were Tgondii IFNg inactive.
Cc1ccc2c(NC(=O)c3ccc(Cn4cnnn4)cc3)c(C)ccc2n1 was read as Tgondii IFNg inactive.
For COc1ccccc1C(=O)Nc1ccc(-c2nc(Cn3cc(C)cn3)c(C)o2)cc1 the results were Tgondii IFNg inactive.
